Data taken from PubChem BioAssay (NCATS).
Where “and” joins values, the source holds several entries; their conditions need not be identical. Equal entries are not always repeated. Inconclusive results are not listed. Calls of active or inactive are those of the source. The call rests on the fitted dose curve; in most records, active means well fitted curve in the direction sought with a large enough effect; inconclusive means small, poorly fitted or top-dose-only effect, or another doubt; inactive means no such curve, though single readings can be large; an effect the other way counts as inactive or inconclusive. Peptide text beside a SMILES is read from it. * marks the point of attachment. Cbz = O=C(OCc1ccccc1)*; CH2F = FC*

How the values were obtained:
[1] = target: Cellular tumor antigen p53 (Homo sapiens) (UniProt P04637); assay: Primary qHTS for small molecule compounds that upregulate eGFP-tagged delta133p53alpha (in N-terminal) cells. (AID 2060322); conditions: NCI-H358 eGFP-delta133p53alpha fluorescence, 24 h; activation: stronger effect = higher value;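 further: cells pre-induced with doxycycline then dosed without doxycycline; 0% = DMSO vehicle and 100% = reference activator; nearly all actives have a fitted effect of over 75% in size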
How it was run: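 NCI-H358 cells pre-induced 24 h with 10 ng/ml doxycycline for eGFP-delta133p53alpha, plated dox-free and exposed 24 h at 37C to titrated compounds. Fixed, Hoechst-stained; gated GFP peak intensity by laser scanning cytometry, normalized to DMSO (0%) and 57.5 uM 5-azacytidine (100%).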

[2] = target: Aldehyde dehydrogenase, mitochondrial (Homo sapiens) (UniProt P05091); assay: qHTS for Inhibitors of the Aldehyde Dehydrogenase Family (ALDH2) Primary screen (AID 2061308); conditions: ALDH2 enzyme inhibition qHTS, 1536-well; series mostly up to 56 µM;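 further: plate controls were vehicle for no effect and reference inhibitor for full effect; nearly all actives have a fitted effect of over 55% in size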
[3] = target: Retinaldehyde dehydrogenase 3 (Homo sapiens) (UniProt P47895); assay: qHTS for Inhibitors of the Aldehyde Dehydrogenase Family (ALDH1A3) Primary screen (AID 2061315); conditions: ALDH inhibition qHTS; series mostly up to 56 µM;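 further: plate controls were DMSO vehicle for no effect and reference inhibitor for full effect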

Chain of Cellular tumor antigen p53 (Homo sapiens) (P04637 whole entry, looked up): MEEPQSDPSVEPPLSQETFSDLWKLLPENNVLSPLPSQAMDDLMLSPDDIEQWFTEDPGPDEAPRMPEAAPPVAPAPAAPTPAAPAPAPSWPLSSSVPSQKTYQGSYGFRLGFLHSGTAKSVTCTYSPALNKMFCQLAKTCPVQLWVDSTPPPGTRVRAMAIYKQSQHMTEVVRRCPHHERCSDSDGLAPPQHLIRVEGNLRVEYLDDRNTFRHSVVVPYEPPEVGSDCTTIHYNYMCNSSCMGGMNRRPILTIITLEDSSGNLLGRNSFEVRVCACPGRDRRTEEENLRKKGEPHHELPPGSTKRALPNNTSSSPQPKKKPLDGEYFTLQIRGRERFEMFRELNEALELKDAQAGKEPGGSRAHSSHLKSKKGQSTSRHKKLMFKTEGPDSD

CC(C)C(=O)OC[C@H]1O[C@H](O[C@H]2O[C@H](CO)[C@@H](O)[C@H](O)[C@H]2O)[C@H](O)[C@@H](O)[C@@H]1O
inactive: activation [1] -6.11% | Potency [2] | Potency [3]

Cn1c(=O)c2nc(/C=C/c3cccc(Cl)c3)n(C)c2n(C)c1=O
inactive: activation [1] -2.33% | Potency [2] | Potency [3]

CC1(C)CC[C@]2(C(=O)O)CC[C@]3(C)C(=CCC4[C@@]5(C)C[C@H](O)[C@H](O[C@@H]6O[C@H](CO)[C@@H](O)[C@H](O)[C@H]6O)[C@@](C)(CO)C5[C@H](O)C[C@]43C)[C@@H]2C1 (some centres not stated)
inactive: activation [1] -13% | Potency [2] | Potency [3]

OC[C@H]1O[C@H](O[C@]2(CCl)O[C@H](CCl)[C@@H](O)[C@@H]2O)[C@H](O)[C@@H](O)[C@H]1Cl
inactive: activation [1] -5.86% and -10% | Potency [2] | Potency [3]

CC(=O)O[C@@H](C[C@@H]1C=C(C)C(=O)O1)[C@H](C)[C@H]1CCC2[C@@]3(C)CC[C@H](O[C@@H]4O[C@H](CO)[C@@H](O)[C@H](O)[C@H]4O[C@@H]4O[C@@H](C)[C@H](O)[C@@H](O)[C@H]4O)C(C)(C)C3CC[C@@]2(C)[C@@]12COC(=O)C2 (some centres not stated)
inactive: activation [1] 1.79% | Potency [2] | Potency [3]

O=C(O)CCc1cccc(O)c1O[C@@H]1O[C@H](CO)[C@@H](O)[C@H](O)[C@H]1O
inactive: activation [1] 0% | Potency [2] | Potency [3]

CCC(C)(C)C1CCc2c(sc(NC(=O)c3ccc(Br)cc3)c2C#N)C1 (configuration not stated)
inactive: activation [1] -0.333% | Potency [2] | Potency [3]

C=C[C@]1(C)C=C2CCC3C(C)(CCC[C@@]3(C)C(=O)O)C2CC1 (some centres not stated)
inactive: activation [1] 3.57% | Potency [2] | Potency [3]

C/C=C(\C)C(=O)OC[C@H]1O[C@@H](O[C@H]2[C@@H](O[C@H]3O[C@H](COC(=O)/C(C)=C/C)[C@@H](O)[C@H](O)[C@H]3O[C@@H]3O[C@H](CO)[C@@H](O)[C@H](OC(=O)/C(C)=C/C)[C@H]3O)O[C@H](COC(=O)/C(C)=C/C)[C@@H](O)[C@@H]2O)[C@H](O)[C@@H](O)[C@@H]1O
inactive: activation [1] -25.2% | Potency [2] | Potency [3]

O=C(NC[C@H]1CN(c2ccc(N3CCOCC3=O)cc2)C(=O)O1)c1ccc(Cl)s1
inactive: activation [1] 5.25% | Potency [2] | Potency [3]

COC(=O)CC[C@H](NC(=O)[C@H](CC(C)C)NC(=O)OCc1ccccc1)C(=O)N[C@@H](Cc1cnc[nH]1)C(=O)N[C@@H](CC(=O)OC)C(=O)CF (Cbz-LE(OMe)HD(OMe)-CH2F)
inactive: activation [1] 23.7% | activity change, negative = inhibition [2] -2.9% [at 11.2 µM] | activity change, negative = inhibition [3] -9.94% [at 11.2 µM]

C=C(CCO)C(=O)OCC1OCC(OC(=O)C(=C)CCO[C@@H]2O[C@H](CO)[C@@H](O)[C@H](O)[C@H]2O)C(O)C1O (some centres not stated)
inactive: activation [1] -8.4% | Potency [2] | Potency [3]

COc1cc(C)c(C(=O)NC2C(C)OC(OC3CCC(C)C4C3C=C(C)C3/C(C)=C\CC/C(C)=C/C5(C)C=C(C(=O)O)C(C)CC56OC(=O)/C(=C(\O)C34C)C6=O)C(O)C2(C)O)c(O)c1 (configuration not stated)
inactive: activation [1] 3.82% | Potency [2] | Potency [3]

CC(=O)OCC1OC(O[C@H]2CC[C@@]3(C)C(CC[C@]4(C)C3CC=C3[C@@H]5CC(C)(C)CC[C@]5(C(=O)O)CC[C@]34C)[C@]2(C)CO)C(O)C(O)C1OC1OC(C)C(O)C(OC2OCC(O)C(O)C2O)C1O (some centres not stated)
inactive: activation [1] -6.11% | Potency [2] | Potency [3]

C=Cc1ccc(O[C@@H]2O[C@H](CO[C@@H]3O[C@@H](C)[C@H](O)[C@@H](O)[C@H]3O)[C@@H](O)[C@H](O)[C@H]2O)cc1
inactive: activation [1] 0.893% | Potency [2] | Potency [3]

OC1COC(OCC2OC(OCCc3ccccc3)C(O)C(O)C2O)C(O)C1O (configuration not stated)
inactive: activation [1] -11.5% | Potency [2] | Potency [3]

CCCO[C@@H]1O[C@H](CO)[C@@H](O)[C@H](O)[C@H]1O[C@@H]1OC[C@@H](O)[C@H](O)[C@H]1O
inactive: activation [1] -15.3% | Potency [2] | Potency [3]

C=C[C@H]1[C@H](O[C@@H]2O[C@H](CO)[C@@H](O)[C@H](O)[C@H]2O)OC=C(C(=O)OC)[C@H]1CC(=O)O
inactive: activation [1] -12.2% | Potency [2] | Potency [3]

C[C@H]1CC[C@@]2(OC1)O[C@H]1CC3C4CC[C@H]5C[C@@H](O)CC[C@]5(C)C4CC(=O)[C@]3(C)[C@H]1[C@@H]2C (some centres not stated)
inactive: activation [1] 25.9% | Potency [2] | Potency [3]
